The record followed here is the supplement of paper PMC12350171.

Holding throughout (conditions): 20 µM
Assay [1] deals with Haemophilus parainfluenzae. In words: growth AUC normalised to DMSO control (fraction of control); higher = less growth inhibition, active = hit call of the paper. An outline of the steps: (§1)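 Three biological replicates were carried out, with OD578 read hourly for 24 h. Before inoculation at a starting OD578 of 0.01, pathogens were passaged anaerobically twice; plates were pre-reduced mGAM containing 20 μM compound and 1% DMSO, sealed with breathable membranes, and the Haemophilus parainfluenzae medium carried added hemin and NAD. Area under each growth curve was calculated by the trapezoidal rule up to the exponential-to-stationary transition and normalised to DMSO controls on the same plate.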

The subject of assay [2] is Salmonella enterica typhimurium. The assay is described as above. In outline:
as §1

The next assay has as its system Shigella flexneri. The description is as above. In outline:
as §1

Another assay has as its system Vibrio cholerae. The assay is described as above. An outline of the steps: as §1
Assay [3] relates to Yersinia pseudotuberculosis. The description is as above. An outline of the steps: as §1
The subject of another assay is P. vulgatus RND KO. In words: growth AUC normalised to DMSO control (median) (fraction of control); higher = less growth inhibition, active = hit call of the paper. In outline:
(§2)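 Strains were passaged twice overnight without oxygen, then grown in mGAM in 96-well plates with each approved-drug library compound at 20 μM and 1% DMSO, starting at OD578 0.01. OD578 was read hourly for 24 h inside an anaerobic incubator. Curves were truncated at entry into stationary phase, and the trapezoidal-rule area under the curve was normalised to same-plate vehicle wells. The value is the median across three biological replicates.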

A further assay relates to P. vulgatus WT. The assay is described as above. An outline of the steps: as §2
For assay [4], the system named is S. enterica typhimurium WT. The assay is described as above. In outline:
as §2

Assay [5] has as its system S. enterica typhimurium tolC KO. The description is as above. An outline of the steps: as §2

Where a name gives a salt, the structure may show the parent alone. Values without a mark were called inactive.
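For growth AUC normalised to DMSO control (median) in this document: active when median AUC fell below 0.1.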

As to `O=C(Cn1ccnc1[N+](=O)[O-])NCCO` [Etanidazole], the “growth AUC normalised to DMSO control” value in [1] was 0.929.

`NS(=O)(=O)c1cc(C(=O)O)cc(N2CCCC2)c1Oc1ccccc1` [Piretanide]: the “growth AUC normalised to DMSO control” value in assay [1] is 1.06.

In the case of `Clc1ccc(Nc2nnc(Cc3ccncc3)c3ccccc23)cc1` [Vatalanib], the “growth AUC normalised to DMSO control” value in assay [1] was 1.04.

For the molecule `CC(C)(Oc1ccc(C2CC2(Cl)Cl)cc1)C(=O)O` (stereo unspecified) [Ciprofibrate], the “growth AUC normalised to DMSO control” value in [1] was 1.01.

Turning to `CO/N=C(\C(=O)N[C@@H]1C(=O)N2C(C(=O)O)=C(COC(N)=O)CS[C@H]12)c1ccco1` [Cefuroxime sodium salt], in [1], the “growth AUC normalised to DMSO control” value was 0.0255 (active).

For `COc1ccc([C@@H]2Sc3ccccc3N(CCN(C)C)C(=O)[C@@H]2OC(C)=O)cc1` [Diltiazem hydrochloride], the “growth AUC normalised to DMSO control” value in [1] is 0.988.

In the case of `C[C@H](CCC(=O)O)[C@H]1CC[C@H]2[C@@H]3[C@@H](O)C[C@@H]4C[C@H](O)CC[C@]4(C)[C@H]3CC[C@]12C` [Urosiol], the “growth AUC normalised to DMSO control” value in assay [1] is 1.01.

Consider `O=S(=O)(O)c1cc(O)ccc1O` [Ethamsylate diethylammonium salt], for which, in [1], the “growth AUC normalised to DMSO control” value is 0.98.

For the molecule `NS(=O)(=O)c1cc(C2(O)NC(=O)c3ccccc32)ccc1Cl` (stereo unspecified) [Chlorthalidone], the “growth AUC normalised to DMSO control” value in assay [1] is 1.01.

With `Cc1cc(=O)oc2cc(O)ccc12` [Hymecromone], the “growth AUC normalised to DMSO control” value in [1] is 1.

As to `CC(=O)O[C@]1(C(C)=O)CC[C@H]2[C@@H]3C=C(C)C4=CC(=O)CC[C@]4(C)[C@H]3CC[C@@]21C` [Megestrol acetate], the “growth AUC normalised to DMSO control” value in assay [1] is 1.06.

In the case of `CC(=O)O[C@]1(C(C)=O)CC[C@H]2[C@@H]3C=C(C)C4=CC(=O)CC[C@@H]4[C@H]3CC[C@@]21C` [Nomegestrol acetate], the “growth AUC normalised to DMSO control” value in [1] was 0.976.

On to `O=C1CN(/N=C/c2ccc(-c3ccc([N+](=O)[O-])cc3)o2)C(=O)N1` [Dantrolene sodium salt], for which, in assay [1], the “growth AUC normalised to DMSO control” value was 1.03.

Turning to `CN(Cc1ccc(C(C)(C)C)cc1)Cc1cccc2ccccc12` [Butenafine hydrochloride], the “growth AUC normalised to DMSO control” value in assay [1] was 0.913.

Consider `CC[C@H](C)[C@H]1O[C@]2(C=C[C@@H]1C)C[C@@H]1C[C@@H](C/C=C(\C)[C@@H](O[C@H]3C[C@H](OC)[C@@H](O[C@H]4C[C@H](OC)[C@@H](O)[C@H](C)O4)[C@H](C)O3)[C@@H](C)/C=C/C=C3\CO[C@@H]4[C@H](O)C(C)=C[C@@H](C(=O)O1)[C@]34O)O2.CO[C@H]1C[C@H](O[C@H]2[C@H](C)O[C@@H](O[C@@H]3/C(C)=C/C[C@@H]4C[C@@H](C[C@]5(C=C[C@H](C)[C@@H](C(C)C)O5)O4)OC(=O)[C@@H]4C=C(C)[C@@H](O)[C@H]5OC/C(=C\C=C\[C@@H]3C)[C@]54O)C[C@@H]2OC)O[C@@H](C)[C@@H]1O` [Avermectin B1], for which the “growth AUC normalised to DMSO control” value in assay [2] was 1.02; with Shigella flexneri, 1.03; in the assay on Vibrio cholerae, 1.02; in assay [3], 1.01.

For `O=c1c2ccccc2[se]n1-c1ccccc1` [Ebselen], the “growth AUC normalised to DMSO control” value in assay [1] is 0.874; in [2], 0.987; in the assay on Shigella flexneri it was 1.03; in the assay on Vibrio cholerae, 0.999; in [3] it was 0.974; with P. vulgatus RND KO it was 1.04. Also, the “growth AUC normalised to DMSO control” value in the assay with P. vulgatus WT is 1.02; in assay [4], 1.02; in assay [5], 0.971.

With `CCN(CC)C(C)C(=O)c1ccccc1` (stereo unspecified) [Amfepramone hydrochloride], the “growth AUC normalised to DMSO control” value was 0.998 in assay [1]; 0.995 in [2]; 0.982 in the assay with Shigella flexneri; 0.999 in the assay with Vibrio cholerae; 1.02 in assay [3]; 1.01 with P. vulgatus RND KO. The results for the “growth AUC normalised to DMSO control” value (in the assay with P. vulgatus WT; in [4]; in assay [5]) were 1.01, 1.01 and 0.988, respectively.
